# Values without a mark were called inactive. Results filed as inconclusive are left out. Active and inactive are the calls of the source. Calls follow the shape of the dose curve; as a rule, active = well fitted curve in the direction sought with a large enough effect; inconclusive = small, poorly fitted or top-dose-only effect, or another doubt; inactive = no such curve, though single readings can be large; an effect the other way counts as inactive or inconclusive.
# Target: Cytochrome P450 2C9 (Homo sapiens) (UniProt P11712)
# Assay: qHTS Assay for Inhibitors and Substrates of Cytochrome P450 2C9 (AID 883); also: nearly all actives have a fitted effect of over 60% in size; also: potency is read from the fitted curve at half-maximal effect; as to activity change, negative = inhibition: % is scaled to controls: 0 for no effect and ±100 for the full control effect
# Conditions: recombinant CYP2C9, luciferin-H luminescence, 60 min; series mostly up to 57.1 µM
# Method in brief: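 10nM CYP2C9 + 100uM Luciferin-H (=KM), 25mM KPO4; cpd 10 min 37C; NADPH regen, 60 min 37C; stop/detect with P450 Glo-Buffer 20 min; luminescence. Norm. to 57uM sulphaphenazole as full inhibition.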
# Cytochrome P450 2C9 (Homo sapiens), sequence (P11712 whole entry, looked up): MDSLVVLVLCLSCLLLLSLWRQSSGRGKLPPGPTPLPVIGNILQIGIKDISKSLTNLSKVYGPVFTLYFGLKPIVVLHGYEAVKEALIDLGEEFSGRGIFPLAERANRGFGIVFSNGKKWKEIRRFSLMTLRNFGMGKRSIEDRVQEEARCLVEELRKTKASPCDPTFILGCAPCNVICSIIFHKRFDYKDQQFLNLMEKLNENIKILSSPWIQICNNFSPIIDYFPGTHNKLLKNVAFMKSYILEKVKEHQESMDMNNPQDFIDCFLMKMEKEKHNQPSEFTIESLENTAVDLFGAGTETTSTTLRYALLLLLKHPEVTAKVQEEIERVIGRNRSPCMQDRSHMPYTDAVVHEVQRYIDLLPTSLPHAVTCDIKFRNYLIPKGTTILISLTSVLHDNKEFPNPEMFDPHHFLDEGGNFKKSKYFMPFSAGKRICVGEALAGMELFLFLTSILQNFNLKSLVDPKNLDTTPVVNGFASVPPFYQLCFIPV
Structure (SMILES),"activity change, negative = inhibition",Potency
Cc1c(O)c(=O)ccn1Cc1ccccc1,-0.343% [at 11.4 µM],
Cn1c(-c2ccccc2)c(O)c(=O)c2ccccc21,-1.19% [at 11.4 µM],
CNc1ccccc1C(=O)OCC(C)=O,24.8% [at 11.4 µM],
O=C1CCCC=C1[C@@H](O)CCOC(c1ccccc1)(c1ccccc1)c1ccccc1,,794 nM (active)
CC1=C(C)CC(c2ccccc2)C(C(=O)c2ccccc2O)C1 (configuration not stated),-27.8% [at 11.4 µM],
N#CCCN(CC#Cc1ccccc1)OCc1ccccc1,,3160 nM (active)

# Target: Cytochrome P450 3A4 (Homo sapiens) (UniProt P08684)
# Assay: qHTS Assay for Inhibitors and Substrates of Cytochrome P450 3A4 (AID 884); also: nearly all actives have a fitted effect of over 50% in size; also: potency is read from the fitted curve at half-maximal effect; as to activity change, negative = inhibition: % is scaled to controls: 0 for no effect and ±100 for the full control effect
# Conditions: recombinant CYP3A4, Luciferin-PPXE luminescence; series mostly up to 57.1 µM
# Method in brief: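 20 nM human CYP3A4 with 25 uM Luciferin-PPXE (at KM) in 200 mM KPO4, preincubated 10 min with compound; NADPH regeneration started a 60 min RT reaction. Luciferin detected by luminescence, normalized to 57 uM ketoconazole as full inhibition.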
# Cytochrome P450 3A4 (Homo sapiens), sequence (P08684 whole entry, looked up): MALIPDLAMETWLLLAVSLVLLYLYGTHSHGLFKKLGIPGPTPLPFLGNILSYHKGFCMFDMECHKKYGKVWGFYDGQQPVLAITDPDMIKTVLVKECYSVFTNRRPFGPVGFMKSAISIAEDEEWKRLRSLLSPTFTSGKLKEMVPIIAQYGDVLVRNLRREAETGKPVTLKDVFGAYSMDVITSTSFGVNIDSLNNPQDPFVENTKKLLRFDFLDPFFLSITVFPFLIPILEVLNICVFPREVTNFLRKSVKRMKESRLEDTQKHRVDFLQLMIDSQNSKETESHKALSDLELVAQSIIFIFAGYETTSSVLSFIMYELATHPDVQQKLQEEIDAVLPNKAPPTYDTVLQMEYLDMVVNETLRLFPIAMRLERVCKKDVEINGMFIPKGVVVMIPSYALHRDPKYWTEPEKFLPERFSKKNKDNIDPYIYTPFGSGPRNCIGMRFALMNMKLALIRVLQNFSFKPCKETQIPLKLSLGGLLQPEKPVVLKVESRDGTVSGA
Structure (SMILES),"activity change, negative = inhibition",Potency
Cc1c(O)c(=O)ccn1Cc1ccccc1,-6.33% [at 11.4 µM],
Cn1c(-c2ccccc2)c(O)c(=O)c2ccccc21,-14.6% [at 11.4 µM],
CNc1ccccc1C(=O)OCC(C)=O,-11.5% [at 11.4 µM],
CC1=C(C)CC(c2ccccc2)C(C(=O)c2ccccc2O)C1 (configuration not stated),-21.6% [at 11.4 µM],
N#CCCN(CC#Cc1ccccc1)OCc1ccccc1,,199 nM (active)
Cc1ccc(S(=O)(=O)n2c3ccccc3c3nnc(C(=O)c4ccccc4)nc32)cc1,,3980 nM (active)

# Target: Cytochrome P450 3A4 (Homo sapiens) (UniProt P08684)
# Assay: qHTS Assay for Activators of Cytochrome P450 3A4 (AID 885); also: nearly all actives have a fitted effect of over 65% in size
# Conditions: recombinant CYP3A4, Luciferin-PPXE luminescence, 60 min; series mostly up to 57.1 µM
# Method in brief: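 Human CYP3A4 (20 nM) with Luciferin-PPXE at 25 uM (its KM) in 200 mM KPO4; 10 min compound preincubation, then NADPH regeneration and 60 min reaction at RT. Luciferin read by luminescence; normalized to 57 uM ketoconazole full inhibition.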
row,Structure (SMILES),"activity change, positive = activation"
1,CCCCCCCC1=Cc2ccccc2C(CC(C)=O)N1C(=O)OC (configuration not stated),-59.5% [at 11.4 µM]
2,N#CCCN(CC#Cc1ccccc1)OCc1ccccc1,-80.9% [at 11.4 µM]
3,Cc1ccc(S(=O)(=O)n2c3ccccc3c3nnc(C(=O)c4ccccc4)nc32)cc1,-61.8% [at 11.4 µM]

# Target: Cytochrome P450 2C19 (Homo sapiens) (UniProt P33261)
# Assay: qHTS Assay for Inhibitors and Substrates of Cytochrome P450 2C19 (AID 899); also: nearly all actives have a fitted effect of over 60% in size; also: potency is read from the fitted curve at half-maximal effect; as to activity, negative = inhibition: % is scaled to controls: 0 for no effect and ±100 for the full control effect
# Conditions: recombinant CYP2C19, luciferin-H EGE luminescence; series mostly up to 57.1 µM
# Method in brief: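 Luminescent read-out of luciferin formed from Luciferin-H EGE (10uM, equal to KM). Enzyme 5nM in 50mM KPO4; compound added, 10 min at 37C, then NADPH regenerating system for 60 min at 37C. Full inhibition defined by 57uM ketoconazole.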
# Cytochrome P450 2C19 (Homo sapiens), sequence (P33261 whole entry, looked up): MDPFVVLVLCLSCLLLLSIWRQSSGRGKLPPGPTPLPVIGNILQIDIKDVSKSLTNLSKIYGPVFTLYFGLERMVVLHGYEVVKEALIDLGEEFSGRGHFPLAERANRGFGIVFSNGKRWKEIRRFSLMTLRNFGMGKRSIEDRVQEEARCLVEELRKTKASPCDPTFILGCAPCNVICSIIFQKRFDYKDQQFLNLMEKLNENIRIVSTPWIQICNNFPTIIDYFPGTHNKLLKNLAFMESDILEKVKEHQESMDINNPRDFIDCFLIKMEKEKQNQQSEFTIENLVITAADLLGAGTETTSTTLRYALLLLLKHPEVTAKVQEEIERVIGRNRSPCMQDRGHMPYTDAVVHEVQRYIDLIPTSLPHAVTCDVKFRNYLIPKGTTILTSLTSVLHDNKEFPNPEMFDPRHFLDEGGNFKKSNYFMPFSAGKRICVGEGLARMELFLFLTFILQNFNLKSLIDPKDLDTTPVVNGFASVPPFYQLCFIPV
Structure (SMILES),"activity, negative = inhibition",Potency
Cc1c(O)c(=O)ccn1Cc1ccccc1,38.4% [at 11.4 µM],
CCCCCCCC1=Cc2ccccc2C(CC(C)=O)N1C(=O)OC (configuration not stated),,2510 nM (active)
Cn1c(-c2ccccc2)c(O)c(=O)c2ccccc21,50% [at 11.4 µM],
CNc1ccccc1C(=O)OCC(C)=O,-17.8% [at 11.4 µM],
O=C1CCCC=C1[C@@H](O)CCOC(c1ccccc1)(c1ccccc1)c1ccccc1,,251 nM (active)
CC1=C(C)CC(c2ccccc2)C(C(=O)c2ccccc2O)C1 (configuration not stated),-23.3% [at 11.4 µM],
N#CCCN(CC#Cc1ccccc1)OCc1ccccc1,,316 nM (active)

# Source: PubChem BioAssay (NCATS)
